About 83,000 compounds went through this panel and 20% of them were active in at least one assay; those are over-represented in the sample as a whole.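 48-hour exposure, single concentration, 96-well plates; percent growth endpoint where 0 means no net growth. Active: below 10.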 Active and inactive are the calls of the source.
Key:
Experiment in all cases: NCI-60 one-dose screen, 48 h (100 = growth as untreated, 0 = no growth, -100 = all killed)
Conditions in all cases: 10 µM unless noted
SR leukemia = test system: SR leukemia
RPMI-8226 leukemia = test system: RPMI-8226 leukemia
OVCAR-8 ovarian = test system: OVCAR-8 ovarian
OVCAR-5 ovarian = test system: OVCAR-5 ovarian
OVCAR-4 ovarian = test system: OVCAR-4 ovarian
SK-OV-3 ovarian = test system: SK-OV-3 ovarian
IGROV1 ovarian = test system: IGROV1 ovarian
OVCAR-3 ovarian = test system: OVCAR-3 ovarian
HS 578T breast = test system: HS 578T breast
NCI/ADR-RES ovarian = test system: NCI/ADR-RES ovarian

Measured: growth

COc1c2c(cc3c1C(=O)N[C@@H]1[C@@H](O)[C@@H](O)[C@H](O)C[C@@H]31)OCCO2
inactive: SR leukemia 92.1% | RPMI-8226 leukemia 102% | OVCAR-8 ovarian 100% | OVCAR-5 ovarian 105% | OVCAR-4 ovarian 105% | SK-OV-3 ovarian 98.6% | IGROV1 ovarian 109% | OVCAR-3 ovarian 104% | HS 578T breast 96.2% | NCI/ADR-RES ovarian 113%

Cn1c2ccccc2c2c3c(c4c5cc(Br)ccc5n(C)c4c21)C(=O)N(O)C3=O
inactive: SR leukemia 18.6% | RPMI-8226 leukemia 10.8% | OVCAR-8 ovarian 24.8% | OVCAR-5 ovarian 92.6% | OVCAR-4 ovarian 53.7% | IGROV1 ovarian 21.5% | HS 578T breast 61.9%
active: SK-OV-3 ovarian 3.4% | OVCAR-3 ovarian 6.42% | NCI/ADR-RES ovarian 6.86%

C/C(=C(\c1ccc(OCCN2CCCCCC2)cc1)c1ccc(OC(=O)c2ccccc2)cc1)c1ccc(Cl)cc1
inactive: RPMI-8226 leukemia 13.1% | OVCAR-8 ovarian 42.6% | OVCAR-5 ovarian 68.5% | OVCAR-4 ovarian 37.5% | SK-OV-3 ovarian 77.1% | IGROV1 ovarian 46.7% | OVCAR-3 ovarian 61.8% | HS 578T breast 42% | NCI/ADR-RES ovarian 59%
active: SR leukemia -16.1%

Clc1ccc(-c2cc(-c3ccccc3)nc(N3CCN(CCCNc4ccnc5cc(Cl)ccc45)CC3)n2)cc1
inactive: OVCAR-5 ovarian 33.5% | SK-OV-3 ovarian 106% | NCI/ADR-RES ovarian 36%
active: SR leukemia 5.44% | RPMI-8226 leukemia 4.72% | OVCAR-8 ovarian -47.5% | OVCAR-4 ovarian 9.85% | IGROV1 ovarian -62.4% | OVCAR-3 ovarian -47.9% | HS 578T breast -17.9%

C#Cc1cccc(NC(=O)C2CCCCN2C(=O)CCl)c1 (stereo not given)
inactive: SK-OV-3 ovarian 33.1% [8.25 µM]
active: SR leukemia 2.64% [8.25 µM] | RPMI-8226 leukemia -38.4% [8.25 µM] | OVCAR-8 ovarian 2.11% [8.25 µM] | OVCAR-5 ovarian -95% [8.25 µM] | OVCAR-4 ovarian -66.9% [8.25 µM] | IGROV1 ovarian -69.9% [8.25 µM] | OVCAR-3 ovarian -66.3% [8.25 µM] | HS 578T breast -22.1% [8.25 µM] | NCI/ADR-RES ovarian -5.37% [8.25 µM]

CN(C)CCCn1c2c(c3cnccc3c1=O)C(=O)c1ccccc1-2
active: SR leukemia -8.62% | RPMI-8226 leukemia -13.6% | OVCAR-8 ovarian -11.3% | OVCAR-5 ovarian 0.0676% | OVCAR-4 ovarian -9.31% | IGROV1 ovarian 3.55% | OVCAR-3 ovarian -11.8% | NCI/ADR-RES ovarian -17.7%
inactive: SK-OV-3 ovarian 21.5% | HS 578T breast 20.3%

N#Cc1c(-c2ccccc2)nc2c(c(-c3ccccc3)nn2-c2ccccc2)c1-c1ccc(N2CCCCC2)cc1
inactive: SR leukemia 114% | RPMI-8226 leukemia 107% | OVCAR-8 ovarian 98.4% | OVCAR-5 ovarian 102% | OVCAR-4 ovarian 105% | SK-OV-3 ovarian 104% | IGROV1 ovarian 104% | OVCAR-3 ovarian 111% | HS 578T breast 109% | NCI/ADR-RES ovarian 100%

CN(C)c1ccc(/C=N\NC(=O)c2ccc3nc(-c4ccc(Cl)cc4)[nH]c3c2)cc1
inactive: SR leukemia 20.7% | RPMI-8226 leukemia 67.4% | OVCAR-8 ovarian 51.3% | OVCAR-5 ovarian 89.2% | OVCAR-4 ovarian 36.4% | SK-OV-3 ovarian 98.3% | IGROV1 ovarian 40.2% | OVCAR-3 ovarian 70.7% | HS 578T breast 70% | NCI/ADR-RES ovarian 77%

COc1ccc(Nc2ncc(C#N)c(NCCCNC(=O)C3CCC3)n2)cc1
inactive: SR leukemia 46.3% | RPMI-8226 leukemia 85.8% | OVCAR-8 ovarian 64% | OVCAR-5 ovarian 79.6% | OVCAR-4 ovarian 77.7% | SK-OV-3 ovarian 77.6% | IGROV1 ovarian 54.4% | OVCAR-3 ovarian 70.2% | HS 578T breast 47.7% | NCI/ADR-RES ovarian 83.1%

O=C(NCc1ccc(Cn2c(=O)sn(-c3ccccc3)c2=O)cc1)OCc1ccc2cccc(O)c2n1
inactive: SK-OV-3 ovarian 75.8%
active: SR leukemia -11.3% | RPMI-8226 leukemia -22.5% | OVCAR-8 ovarian -0.135% | OVCAR-5 ovarian -61.2% | OVCAR-4 ovarian -33.6% | IGROV1 ovarian -76.5% | OVCAR-3 ovarian -87.1% | HS 578T breast -1.39% | NCI/ADR-RES ovarian -28.1%

O=c1cc(-c2ccccc2)nc(SCc2nc3cc(Cl)c(Cl)cc3[nH]2)[nH]1
active: SR leukemia 6.56%
inactive: RPMI-8226 leukemia 114% | OVCAR-8 ovarian 104% | OVCAR-5 ovarian 95.2% | OVCAR-4 ovarian 101% | SK-OV-3 ovarian 92.4% | IGROV1 ovarian 101% | OVCAR-3 ovarian 106% | HS 578T breast 105% | NCI/ADR-RES ovarian 97%

CCN1C2CCC1/C(=C\c1ccccc1)C(=O)/C2=C/c1ccccc1
inactive: SR leukemia 27.3% | RPMI-8226 leukemia 38.2% | OVCAR-8 ovarian 22.5% | OVCAR-5 ovarian 88.3% | OVCAR-4 ovarian 46.1% | SK-OV-3 ovarian 78.5% | IGROV1 ovarian 49.9% | OVCAR-3 ovarian 13% | HS 578T breast 71.4% | NCI/ADR-RES ovarian 15.1%

Cc1ccc2c(c1)=C/C(=C\c1cc(-c3ccccc3)[nH]c1O)C(=O)N=2
inactive: SR leukemia 14.1% | RPMI-8226 leukemia 33.8% | OVCAR-8 ovarian 50.6% | OVCAR-5 ovarian 78.9% | OVCAR-4 ovarian 59.7% | SK-OV-3 ovarian 65.7% | IGROV1 ovarian 40.7% | OVCAR-3 ovarian 16.1% | HS 578T breast 41.9% | NCI/ADR-RES ovarian 43.7%

O=C1CCCCN1c1ccc(C2=NCCCN2)cc1
inactive: SR leukemia 99.8% | RPMI-8226 leukemia 57.4% | OVCAR-8 ovarian 104% | OVCAR-5 ovarian 95.9% | OVCAR-4 ovarian 91.3% | SK-OV-3 ovarian 119% | IGROV1 ovarian 95.9% | OVCAR-3 ovarian 83.9% | HS 578T breast 73.2% | NCI/ADR-RES ovarian 103%

CN(C)Cc1cc(C(C)(C)C)cc(Br)c1O
inactive: SR leukemia 107% | RPMI-8226 leukemia 96.9% | OVCAR-8 ovarian 106% | OVCAR-5 ovarian 107% | OVCAR-4 ovarian 102% | SK-OV-3 ovarian 97.4% | IGROV1 ovarian 108% | OVCAR-3 ovarian 114% | HS 578T breast 30.7% | NCI/ADR-RES ovarian 106%

Cc1cc(C)c2c(c1)N(C)c1ncnc(-n3c(C)nc4cc(C)ccc43)c1CC2C (stereo not given)
inactive: SR leukemia 11.3% | RPMI-8226 leukemia 35% | OVCAR-8 ovarian 71.6% | OVCAR-5 ovarian 91.2% | OVCAR-4 ovarian 58.1% | SK-OV-3 ovarian 31.5% | IGROV1 ovarian 47.5% | OVCAR-3 ovarian 21.5% | HS 578T breast 40.9%
active: NCI/ADR-RES ovarian 7.15%

Cn1cc(-c2nonc2-c2c[nH]c3ccccc23)c2cc(Br)ccc21
inactive: SR leukemia 15.3% | RPMI-8226 leukemia 40.6% | OVCAR-8 ovarian 45% | OVCAR-5 ovarian 49% | OVCAR-4 ovarian 49.6% | SK-OV-3 ovarian 49.8% | IGROV1 ovarian 43% | OVCAR-3 ovarian 33.5% | HS 578T breast 59.1% | NCI/ADR-RES ovarian 29.3%

CCn1cc(C(=O)O)c(=O)c2cc(F)c(N3CCN(CC(=O)Nc4ccccc4)C(C)C3)c(F)c21 (stereo not given)
inactive: SR leukemia 109% | RPMI-8226 leukemia 102% | OVCAR-8 ovarian 98.3% | OVCAR-5 ovarian 98.3% | OVCAR-4 ovarian 82.4% | SK-OV-3 ovarian 90.7% | IGROV1 ovarian 103% | OVCAR-3 ovarian 104% | HS 578T breast 91.1% | NCI/ADR-RES ovarian 96.7%

CCOC(=O)c1c(C)nc2ccccc2c1/C=C/c1ccc(F)cc1
inactive: SR leukemia 56.3% | RPMI-8226 leukemia 48.7% | OVCAR-8 ovarian 70.4% | OVCAR-5 ovarian 93.1% | OVCAR-4 ovarian 64.2% | SK-OV-3 ovarian 87.6% | IGROV1 ovarian 66.6% | OVCAR-3 ovarian 80.8% | HS 578T breast 96.3% | NCI/ADR-RES ovarian 41.2%

COc1ccc(CNc2ccc3nc(NC(=O)CN4CCCCCC4)sc3c2)cc1
inactive: SR leukemia 93.5% | RPMI-8226 leukemia 55.6% | OVCAR-8 ovarian 87.8% | OVCAR-5 ovarian 95.5% | OVCAR-4 ovarian 62.3% | SK-OV-3 ovarian 103% | IGROV1 ovarian 107% | OVCAR-3 ovarian 101% | HS 578T breast 115% | NCI/ADR-RES ovarian 82.9%

CC/C(=C(/c1ccc(O)cc1)c1ccc(OCCN2CCCCC2)cc1)c1ccc(OC)cc1
active: SR leukemia -23.3%
inactive: RPMI-8226 leukemia 62.6% | OVCAR-8 ovarian 91.5% | OVCAR-5 ovarian 90.9% | OVCAR-4 ovarian 90.4% | SK-OV-3 ovarian 99.3% | IGROV1 ovarian 85.3% | OVCAR-3 ovarian 66.1% | HS 578T breast 92.2% | NCI/ADR-RES ovarian 77.6%

CS(=O)(=O)c1ccc(-c2nc3ccccc3n2CC(=O)N/N=C/c2ccccc2)cc1
inactive: SR leukemia 99.1% | RPMI-8226 leukemia 108% | OVCAR-8 ovarian 112% | OVCAR-5 ovarian 98.5% | OVCAR-4 ovarian 116% | SK-OV-3 ovarian 93.2% | IGROV1 ovarian 99.7% | OVCAR-3 ovarian 105% | HS 578T breast 102% | NCI/ADR-RES ovarian 105%

CCN(CC)C(=O)CC1=C(C)/C(=C/c2[nH]c(-c3ccc[nH]3)cc2OC)N=C1C
active: SR leukemia -30%
inactive: RPMI-8226 leukemia 13.7% | OVCAR-8 ovarian 16.1% | OVCAR-5 ovarian 51.4% | OVCAR-4 ovarian 43.9% | SK-OV-3 ovarian 22.4% | IGROV1 ovarian 30.6% | OVCAR-3 ovarian 11.1% | HS 578T breast 10.9% | NCI/ADR-RES ovarian 18.3%

C=CC(=O)Nc1cccc(Oc2nccc(Nc3nnc(-c4ccc(Br)cc4)s3)n2)c1
inactive: SR leukemia 89.3% | RPMI-8226 leukemia 87.4% | OVCAR-8 ovarian 98.5% | OVCAR-5 ovarian 95.4% | OVCAR-4 ovarian 86.4% | SK-OV-3 ovarian 91% | IGROV1 ovarian 101% | OVCAR-3 ovarian 102% | HS 578T breast 93.4% | NCI/ADR-RES ovarian 99.8%

CSc1ccc2c3c(n(CCCn4ccnc4)c(=O)c2c1)-c1ccccc1C3=O
active: SR leukemia 3.2%
inactive: RPMI-8226 leukemia 28.9% | OVCAR-8 ovarian 40.2% | OVCAR-5 ovarian 76.5% | OVCAR-4 ovarian 71.8% | SK-OV-3 ovarian 50.9% | IGROV1 ovarian 58.9% | OVCAR-3 ovarian 64.5% | HS 578T breast 91.4% | NCI/ADR-RES ovarian 35.4%

CNC(=O)c1cc(Oc2ccc3c(c2)sc2nc(-c4ccc(Cl)c(C(F)(F)F)c4)cn23)ccn1
inactive: SR leukemia 41.6% | RPMI-8226 leukemia 33.9% | OVCAR-8 ovarian 52.5% | OVCAR-5 ovarian 100% | OVCAR-4 ovarian 65% | SK-OV-3 ovarian 78% | IGROV1 ovarian 86.3% | OVCAR-3 ovarian 74.2% | HS 578T breast 80.3% | NCI/ADR-RES ovarian 60.9%

Source: PubChem BioAssay (NCI)
